# Reference: PubChem BioAssay (Tox21)
# Values without a mark were called inactive. Inconclusive results are not listed. Where a call stands in place of a potency, no number is given. Active and inactive are the calls of the source. Unless noted, calls come from the whole dose curve; as a rule, active = well fitted curve in the direction sought with a large enough effect in the repeat runs; inconclusive = weak or mixed curves; inactive = no such curve, though single readings can be large; an effect the other way counts as inactive or inconclusive.
# How the values were obtained:
# [1] = qHTS assay to identify small molecule antagonists of the retinoid acid receptor (RAR) signaling pathway - cell viability counter screen (AID 1159551); note: nearly all actives have a fitted effect of over 35% in size
# Summary of the method: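 Following overnight attachment, C3RL4 reporter cells received DMSO-dissolved compounds and then retinol (1 uM final). Six hours later at 37 C, ATP content was measured by CellTiter-Glo luminescence.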
# [2] = qHTS assay to identify small molecule antagonists of the retinoic acid receptor (RAR) signaling pathway (AID 1159552; note: nearly all actives have a fitted effect of over 50% in size)
# Summary of the method: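 Using a RARE-driven luciferase construct in C3RL4 cells, retinol at 1 uM final provided the agonist stimulus while compounds were co-applied. After 6 hours at 37 C, luminescence was recorded to flag inhibitors of retinol signaling.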
# [3] = qHTS assay to identify small molecule agonists of the retinoic acid receptor (RAR) signaling pathway (AID 1159553); conditions: C3RL4 RARE luciferase reporter, agonist, 6 h; activation: at 73.3 µM (top of the series); note: potency is the fitted concentration of half-maximal effect
# Summary of the method: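 Cell line C3RL4, RARE luciferase reporter. Treatment: compounds in DMSO, 6 hr, 37 C, 5% CO2, after overnight plating. Detection: luminescence, 30 min RT after reagent.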
# [4] = qHTS assay to identify small molecule antagonists of the estrogen related receptor (ERR) signaling pathway from Tox21 library - cell viability counter screen (AID 1224834); note: nearly all actives have a fitted effect of over 30% in size
# Summary of the method: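 Viability readout (CellTiter-Fluor fluorescence, 30 min at 37 C) multiplexed with the ERR assay; cells treated 17.5 h at 37 C with compounds delivered in DMSO.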
# [5] = target: Luciferin 4-monooxygenase (Photinus pyralis) (UniProt P08659); experiment: qHTS assay to identify small molecule inhibitors of firefly luciferase (AID 1224835); note: nearly all actives have a fitted effect of over 25% in size; note: potency is the fitted concentration of half-maximal effect
# Luciferin 4-monooxygenase (Photinus pyralis), sequence (P08659 whole entry, looked up): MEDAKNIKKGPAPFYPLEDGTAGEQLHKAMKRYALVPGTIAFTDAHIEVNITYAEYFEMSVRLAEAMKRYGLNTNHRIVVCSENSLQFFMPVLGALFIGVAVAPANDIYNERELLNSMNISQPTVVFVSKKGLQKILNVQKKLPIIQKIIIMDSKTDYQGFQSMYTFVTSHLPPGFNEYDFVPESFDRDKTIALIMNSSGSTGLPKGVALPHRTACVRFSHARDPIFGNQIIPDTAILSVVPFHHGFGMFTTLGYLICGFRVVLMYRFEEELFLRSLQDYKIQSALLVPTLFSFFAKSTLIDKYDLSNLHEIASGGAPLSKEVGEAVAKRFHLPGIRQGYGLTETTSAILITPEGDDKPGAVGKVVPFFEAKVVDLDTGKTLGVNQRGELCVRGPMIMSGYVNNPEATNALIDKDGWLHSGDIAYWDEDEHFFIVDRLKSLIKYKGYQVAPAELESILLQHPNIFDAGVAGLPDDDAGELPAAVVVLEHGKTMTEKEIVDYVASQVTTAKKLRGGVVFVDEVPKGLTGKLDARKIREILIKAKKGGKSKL
# Summary of the method: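 Biochemical qHTS: compounds run as interplate titrations against purified firefly enzyme, with D-luciferin and ATP each at its KM concentration. Light output recorded by CCD imaging.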
# [6] = qHTS assay to identify small molecule agonists of the constitutive androstane receptor (CAR) signaling pathway - cell viability counter screen (AID 1224836); note: nearly all actives have a fitted effect of over 45% in size
# Summary of the method: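 Multiplexed viability check: HepG2-CYP2B6-hCAR cells, 15-point compound dosing, 0.75 uM PK11195 final, 23 h at 37 C, CellTiter-Fluor fluorescence.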
# [7] = qHTS assay to identify small molecule antagonists of the constitutive androstane receptor (CAR) signaling pathway - cell viability counter screen (AID 1224837); note: nearly all actives have a fitted effect of over 45% in size
# Summary of the method: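 Fluorescence from CellTiter-Fluor served as the viability signal. Human hepatoma HepG2 cells stably bearing hCAR and CYP2B6-2.2kb received compound plus CITCO (50 nM final) for 23 hr.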
# [8] = target: Nuclear receptor subfamily 1 group I member 3 (Homo sapiens) (UniProt Q14994); experiment: qHTS assay to identify small molecule antagonists of the constitutive androstane receptor (CAR) signaling pathway (AID 1224838);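 note: HepG2 cells stably expressing hCAR with CYP2B6 luciferase reporter stimulated by CITCO; nearly all actives have a fitted effect of over 40% in size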
# Nuclear receptor subfamily 1 group I member 3 (Homo sapiens), sequence (Q14994 whole entry, looked up): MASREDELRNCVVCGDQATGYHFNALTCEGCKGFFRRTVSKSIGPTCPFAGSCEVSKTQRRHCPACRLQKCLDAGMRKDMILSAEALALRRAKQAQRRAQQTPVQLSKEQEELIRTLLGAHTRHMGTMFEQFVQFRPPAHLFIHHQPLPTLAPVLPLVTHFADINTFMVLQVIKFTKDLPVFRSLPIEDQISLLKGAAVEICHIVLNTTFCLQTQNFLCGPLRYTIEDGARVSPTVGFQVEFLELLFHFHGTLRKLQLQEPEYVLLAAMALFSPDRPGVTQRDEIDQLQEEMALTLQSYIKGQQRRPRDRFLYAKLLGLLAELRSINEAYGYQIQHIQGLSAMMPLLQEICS
# Summary of the method: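 Quantitative HTS in double-stable HepG2-CYP2B6-hCAR cells. After 4 h plating, cells get compound (15 concentrations) and CITCO at 50 nM final, incubate 24 h at 37 C, then ONE-Glo luminescence is read.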
# [9] = target: Nuclear receptor subfamily 1 group I member 3 (Homo sapiens) (UniProt Q14994); experiment: qHTS assay to identify small molecule agonists of the constitutive androstane receptor (CAR) signaling pathway (AID 1224839);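 note: HepG2 cells stably carrying human CAR and a CYP2B6 luciferase reporter; nearly all actives have a fitted effect of over 15% in size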
# Summary of the method: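 Using human hepatoma HepG2 cells engineered with hCAR and a CYP2B6-2.2kb reporter, 15-concentration compound series were incubated 24 h alongside PK11195 at 0.75 uM final, with luminescence quantified afterwards.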
# [10] = qHTS assay to identify small molecule agonists of the hypoxia (HIF-1) signaling pathway - cell viability counter screen (AID 1224844; calls by dose curve; note: nearly all actives have a fitted effect of over 50% in size)
# Summary of the method: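 Luminescent ATP content (CellTiter-Glo, 30 min, room temperature) served as the viability measure in HRE-bla ME-180 cells exposed to compounds for 17 hrs in low-serum medium (0.5% dialyzed FBS).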
# [11] = qHTS assay to identify small molecule agonists of H2AX (AID 1224845; active = well fitted activation curve with a large enough effect in the signal ratio in the repeat runs, not every such curve was filed as active; the % refers to the signal ratio)
# Summary of the method: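 Wild-type CHO-K1 cells, plated overnight, exposed 3hr at 37C to 15 concentrations (0.76% DMSO final). Lysed, then HTRF anti-pH2AX (S139) cryptate and anti-H2AX-d2 antibodies, 24 hr room temperature; 665/620 nm emission read.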
# [12] = qHTS assay to identify small molecule agonists of the hypoxia (HIF-1) signaling pathway (AID 1224846; active = well fitted activation curve with a large enough effect in the signal ratio in the repeat runs, not every such curve was filed as active; the % refers to the signal ratio)
# Summary of the method: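 Measured by blue/green FRET after loading CCF4-AM: beta-lactamase expressed from a hypoxia response element in ME-180 cells. Test agents were delivered in DMSO and left 17 hrs; cells had been plated 5 hrs earlier in low-serum (0.5% dialyzed FBS) medium.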
# [13] = qHTS assay to identify small molecule agonists of the RXR signaling pathway - cell viability counter screen (AID 1159529);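 note: HEK 293T cells carrying an RXR-alpha UAS beta-lactamase reporter; nearly all actives have a fitted effect of over 50% in size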
# Summary of the method: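 Viability read-out for the RXR-alpha agonist qHTS: luminescent CellTiter-Glo signal after 30 min at RT. HEK 293T bla reporter cells, 2% charcoal-stripped FBS, 16 hr compound incubation; tetraoctyl ammonium bromide as cytotoxic control.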
# [14] = qHTS assay to identify small molecule antagonists of the estrogen related receptor signaling pathway with the pleiotropic PPARgamma coactivator (PGC) from Tox21 10K library - cell viability counter screen (AID 1224840; active = well fitted cell-killing curve with a large enough effect in the repeat runs, not every such curve was filed as active; note: nearly all actives have a fitted effect of over 40% in size)
# Summary of the method: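 Compounds in DMSO, alongside positive and negative controls, were pinned onto PGC/ERR cells (2,000 per well). Exposure lasted 17.5 hours at 37 C, followed by a 30-minute CellTiter-Fluor incubation and fluorescence reading.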
# [15] = target: Thyrotropin receptor (Homo sapiens) (UniProt P16473); experiment: qHTS assay to identify small molecule agonists of the thyroid stimulating hormone receptor (TSHR) signaling pathway (AID 1224843; calls by dose curve; note: nearly all actives have a fitted effect of over 45% in size)
# Thyrotropin receptor (Homo sapiens), sequence (P16473 whole entry, looked up): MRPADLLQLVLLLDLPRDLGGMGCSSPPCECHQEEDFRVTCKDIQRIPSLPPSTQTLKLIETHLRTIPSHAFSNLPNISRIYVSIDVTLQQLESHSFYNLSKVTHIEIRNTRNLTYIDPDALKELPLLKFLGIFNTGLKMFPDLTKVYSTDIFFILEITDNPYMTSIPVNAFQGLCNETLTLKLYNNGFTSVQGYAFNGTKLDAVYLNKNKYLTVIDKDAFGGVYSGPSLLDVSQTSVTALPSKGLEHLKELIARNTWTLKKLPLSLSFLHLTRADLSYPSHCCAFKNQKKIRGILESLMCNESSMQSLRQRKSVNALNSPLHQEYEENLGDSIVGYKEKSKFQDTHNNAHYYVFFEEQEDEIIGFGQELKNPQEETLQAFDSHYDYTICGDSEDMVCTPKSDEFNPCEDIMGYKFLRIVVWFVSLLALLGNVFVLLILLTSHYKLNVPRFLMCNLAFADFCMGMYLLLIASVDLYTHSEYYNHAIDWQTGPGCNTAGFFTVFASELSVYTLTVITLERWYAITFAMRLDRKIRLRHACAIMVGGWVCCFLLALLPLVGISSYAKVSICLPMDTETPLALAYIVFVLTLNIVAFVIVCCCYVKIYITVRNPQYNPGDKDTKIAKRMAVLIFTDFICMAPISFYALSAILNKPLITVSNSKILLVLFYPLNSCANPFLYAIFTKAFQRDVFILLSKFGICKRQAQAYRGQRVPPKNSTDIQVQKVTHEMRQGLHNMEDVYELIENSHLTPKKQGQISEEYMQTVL
# Summary of the method: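 Steps: seed 800 TSHR-HEK293 cells per well; add test compound and hold 30 min at ambient temperature; dispense cAMP-d2 then anti-cAMP cryptate; incubate 1 h at ambient; measure fluorescence intensity.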
# [16] = qHTS assay to identify small molecule antagonists of the estrogen related receptor signaling pathway with the pleiotropic PPARgamma coactivator (PGC) from Tox21 10K library (AID 1224841; call rule not given here; note: actives are mostly falling curves and most rising ones were filed inactive; nearly all actives have a fitted effect of over 50% in size)
# Summary of the method: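 Compound exposure ran 18 hours at 37 C in PGC/ERR cells (2,000/well) that had first rested 6 hours in a 37 C/5% CO2 incubator. Luciferase activity was then detected with One-Glo after a 30-minute room-temperature step.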
# [17] = qHTS assay to identify small molecule agonists of the estrogen related receptor signaling pathway with the pleiotropic PPARgamma coactivator (PGC) from Tox21 10K library (AID 1224842); note: nearly all actives have a fitted effect of over 15% in size
# Summary of the method: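 PGC/ERR reporter cell line, 2,000 cells per well, incubated 6 h at 37 C before 23 nL compound in DMSO was added. After 18 h at 37 C, One-Glo luminescence read following 30 min at room temperature.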
# [18] = qHTS assay to identify small molecule agonists of H2AX - cell viability counter screen (AID 1224847; calls by dose curve; note: top concentration of the series differs between compounds; nearly all actives have a fitted effect of over 30% in size)
# Summary of the method: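 After overnight plating of 1000 CHO-K1 cells per well, a 15-concentration compound series was applied for 3 hr at 37C. Luminescence from CellTiter-Glo, read following 30 min at room temperature, reflected cell viability.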
# [19] = qHTS assay to identify small molecule antagonists of the estrogen related receptor (ERR) signaling pathway from Tox21 library (AID 1224848); note: nearly all actives have a fitted effect of over 50% in size
# Summary of the method: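 Luminescent reporter read-out (ONE-Glo) from NTP's ERR cell line after 18 h treatment at 37 C with DMSO-dissolved Tox21 compounds; cells pre-plated 6 h beforehand at 2,000 per well.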
# [20] = qHTS assay to identify small molecule agonists of the estrogen related receptor (ERR) signaling pathway from Tox21 library (AID 1224849; calls by dose curve; note: nearly all actives have a fitted effect of over 15% in size)
# Summary of the method: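 We plated ERR reporter cells, waited 6 h, added compounds in DMSO by pin tool and incubated them 18 h at 37 C. ONE-Glo was then added and luminescence read after 30 min.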
smiles,measurement,setting,value
CO[Si](CCCCl)(OC)OC,outcome,[1],inactive
same,Potency,[2],inactive
same,Potency,[3],inactive
same,Potency,[4],inactive
same,Potency,[5],inactive
same,outcome,[6],inactive
same,Potency,[7],inactive
same,Potency,[8],inactive
same,Potency,[9],inactive
same,outcome,[10],inactive
same,outcome,[11],inactive
same,outcome,[12],inactive
CCCCCCCCCCCCCC(=O)OC,outcome,[13],inactive
same,outcome,[1],inactive
same,Potency,[2],inactive
same,Potency,[3],inactive
same,outcome,[6],inactive
same,Potency,[7],inactive
same,outcome,[14],inactive
same,outcome,[15],inactive
same,outcome,[10],inactive
CCCCCCCCCOCC1CO1 (centres undefined),outcome,[13],inactive
same,outcome,[1],inactive
same,Potency,[2],inactive
same,Potency,[4],inactive
same,outcome,[6],inactive
same,Potency,[7],inactive
same,Potency,[8],inactive
same,outcome,[14],inactive
same,Potency,[16],inactive
same,outcome,[17],inactive
same,outcome,[15],inactive
same,outcome,[10],inactive
same,outcome,[11],inactive
same,outcome,[12],inactive
same,Potency,[18],inactive
same,Potency,[19],inactive
same,outcome,[20],inactive
CCOC(=O)CCCCCCCCC(=O)OCC,outcome,[13],inactive
same,outcome,[1],inactive
same,Potency,[2],inactive
same,Potency,[5],inactive
same,outcome,[6],inactive
same,Potency,[7],inactive
same,Potency,[8],inactive
same,outcome,[14],inactive
same,outcome,[10],inactive
same,outcome,[11],inactive
same,outcome,[12],inactive
same,Potency,[18],inactive
CC(C)COC(=O)/C=C/c1ccccc1,outcome,[1],inactive
same,Potency,[2],inactive
same,Potency,[3],30.6 µM (active)
same,Potency,[4],inactive
same,Potency,[5],7.1 µM (active)
same,outcome,[6],inactive
same,Potency,[7],inactive
same,Potency,[8],inactive
same,outcome,[14],inactive
same,Potency,[16],inactive
same,outcome,[17],inactive
same,outcome,[10],inactive
same,outcome,[11],inactive
same,outcome,[12],inactive
same,Potency,[19],inactive
same,outcome,[20],inactive
O=C(O)c1ccccc1C(=O)OCc1ccccc1,outcome,[13],inactive
same,outcome,[1],inactive
same,Potency,[2],inactive
same,Potency,[4],inactive
same,Potency,[5],39.9 µM (active)
same,outcome,[6],inactive
same,Potency,[7],inactive
same,Potency,[8],inactive
same,outcome,[14],inactive
same,outcome,[10],inactive
same,Potency,[18],inactive
CCC(C)(C)C1CCC(=O)CC1,outcome,[13],inactive
same,outcome,[1],inactive
same,Potency,[2],inactive
same,Potency,[4],inactive
same,Potency,[5],inactive
same,outcome,[6],inactive
same,Potency,[7],inactive
same,outcome,[14],inactive
same,Potency,[16],inactive
same,outcome,[17],inactive
same,outcome,[15],inactive
same,outcome,[12],inactive
same,Potency,[19],inactive
same,outcome,[20],inactive
CCOC(=O)CC#N,outcome,[13],inactive
same,outcome,[1],inactive
same,Potency,[2],inactive
same,Potency,[4],inactive
same,Potency,[5],inactive
same,outcome,[6],inactive
same,Potency,[7],inactive
same,outcome,[14],inactive
same,outcome,[15],inactive
same,outcome,[10],inactive
same,outcome,[11],inactive
same,outcome,[12],inactive
same,Potency,[18],inactive
CCCCOC(=O)[C@@H](C)Oc1ccc(Oc2ccc(C(F)(F)F)cn2)cc1,outcome,[13],inactive
same,outcome,[1],inactive
same,Potency,[2],inactive
same,Potency,[4],inactive
same,Potency,[5],inactive
same,outcome,[6],inactive
same,Potency,[7],inactive
same,Potency,[8],inactive
same,outcome,[10],inactive
same,outcome,[11],inactive
same,outcome,[12],inactive
CCCCCCCC[Si](OCC)(OCC)OCC,outcome,[13],inactive
same,outcome,[1],inactive
same,Potency,[2],inactive
same,Potency,[4],inactive
same,outcome,[6],inactive
same,Potency,[7],inactive
same,outcome,[10],inactive
same,outcome,[11],inactive
same,Potency,[18],inactive
C=C(C)[C@@H]1CC[C@@H](C)C[C@@H]1O,outcome,[13],inactive
same,outcome,[1],inactive
same,Potency,[4],inactive
same,outcome,[6],inactive
same,Potency,[7],inactive
same,outcome,[11],inactive
same,outcome,[12],inactive
CC(C)COC(=O)CC(C(=O)OCC(C)C)S(=O)(=O)O (centres undefined),outcome,[13],inactive
same,outcome,[1],inactive
same,Potency,[2],inactive
same,Potency,[4],inactive
same,Potency,[5],inactive
same,outcome,[6],inactive
same,Potency,[7],inactive
same,Potency,[8],inactive
same,outcome,[14],inactive
same,outcome,[11],inactive
CCOC(=O)C(=O)c1csc(NC=O)n1,outcome,[13],inactive
same,outcome,[1],inactive
same,Potency,[2],inactive
same,Potency,[4],inactive
same,Potency,[5],inactive
same,outcome,[6],inactive
same,Potency,[7],inactive
same,outcome,[14],inactive
same,outcome,[11],inactive
same,outcome,[12],inactive
same,Potency,[18],inactive
C=CCCCCCCCCCCC,"activity change, negative = cytotoxicity",[13],0.762% [at 6.97 µM]
same,"activity change, negative = cytotoxicity",[1],5.5% [at 8.39 µM]
same,"activity, negative = inhibition",[2],18.9% [at 8.39 µM]
same,"viability change, negative = cytotoxic",[4],0.22% [at 8.39 µM]
same,"viability change, negative = cytotoxic",[6],-0.862% [at 8.39 µM]
same,"activity change, negative = cytotoxicity",[7],6.96% [at 8.39 µM]
same,"viability change, negative = cytotoxic",[14],1.26% [at 8.39 µM]
same,activation,[15],-0.0254% [at 8.39 µM]
same,"activity change, negative = cytotoxicity",[10],2.72% [at 6.97 µM]
same,activation (H2AX phosphorylation),[11],-0.58% [at 14 µM]
same,"activity change, negative = cytotoxicity",[18],3.67% [at 14 µM]
FC(F)(F)c1ccc(Cl)cc1Cl,outcome,[1],inactive
same,Potency,[2],inactive
same,activation,[3],0.481% (active)
same,Potency,[4],inactive
same,outcome,[6],inactive
same,Potency,[7],inactive
same,Potency,[16],inactive
same,outcome,[17],inactive
same,outcome,[15],inactive
same,outcome,[10],inactive
same,outcome,[11],inactive
same,outcome,[12],inactive
same,Potency,[18],inactive
same,Potency,[19],inactive
same,outcome,[20],inactive
CC(=O)c1ccc2c(c1)CCCC2,outcome,[1],inactive
same,Potency,[2],inactive
same,Potency,[4],inactive
same,outcome,[6],inactive
same,Potency,[7],inactive
same,Potency,[8],inactive
same,outcome,[14],inactive
same,Potency,[16],inactive
same,outcome,[17],inactive
same,outcome,[15],inactive
same,outcome,[10],inactive
same,outcome,[11],inactive
same,Potency,[18],inactive
same,Potency,[19],inactive
same,outcome,[20],inactive
Oc1ccccc1Cc1ccccc1O,outcome,[1],inactive
same,Potency,[2],inactive
same,Potency,[3],inactive
same,Potency,[4],inactive
same,outcome,[6],inactive
same,Potency,[7],inactive
same,Potency,[8],inactive
same,outcome,[14],inactive
same,Potency,[16],inactive
same,outcome,[17],inactive
same,outcome,[15],inactive
same,outcome,[11],inactive
same,outcome,[12],inactive
same,Potency,[18],inactive
same,Potency,[19],inactive
same,outcome,[20],inactive
